Test results from PubChem BioAssay AID1159580 (chemical genetic matrix, 2015).
Out of some 5,500 compounds screened, about 2,000 (36%) were called active. Roughly 18% stayed inconclusive and do not appear here. No stated cut-off is given here; in the data, active means normalized growth mostly below about 0.91 (no sharp cut-off); inconclusive means no clear call, values can overlap the other calls; inactive means mostly above about 0.92. This is one part of the list.

Test: chemical genetic growth profiling, strain panel (AID 1159580);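 further: tested at 20 µM; growth read once vehicle control cultures reached saturation at 30 °C; 1 = growth at the plate median or of vehicle wells; lower values mean less growth of the strain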
Conditions: growth OD

Measured: normalized growth

ClC(Cl)=C(c1ccc(Cl)cc1)c1ccc(Cl)cc1
inactive: S. cerevisiae deletion strains, locus YJR075W, strain HOC1, active compounds read low 0.947 | S. cerevisiae deletion strains, locus YKL009W, strain mrt4, active compounds read low 0.995 | S. cerevisiae deletion strains, locus YKL085W, strain MDH1 (second series), active compounds read low 0.931 | S. cerevisiae deletion strains, locus YKL085W, strain MDH1, active compounds read low 0.931 | S. cerevisiae deletion strains, locus YKL160W, strain elf1, active compounds read low 0.998 | S. cerevisiae deletion strains, locus YKL190W, strain CNB1, active compounds read low 0.966 | S. cerevisiae deletion strains, locus YKR001C, strain vps1, active compounds read low 0.949 | S. cerevisiae deletion strains, locus YKR026C, strain gcn3, active compounds read low 1 | S. cerevisiae deletion strains, locus YKR091W, strain srl3, active compounds read low 0.985 | S. cerevisiae deletion strains, locus YLL001W, strain dnm1, active compounds read low 0.996 | S. cerevisiae deletion strains, locus YLL026W, active compounds read low 0.993 | S. cerevisiae deletion strains, locus YLL041C, strain sdh2, active compounds read low 0.991 | S. cerevisiae deletion strains, locus YLR027C, strain aat2, active compounds read low 1.01 | S. cerevisiae deletion strains, locus YLR058C, strain SHM2, active compounds read low 0.962 | S. cerevisiae deletion strains, locus YLR102C, strain apc9, active compounds read low 0.954 | S. cerevisiae deletion strains, locus YLR113W, strain HOG1, active compounds read low 0.979 | S. cerevisiae deletion strains, locus YLR221C, strain rsa3, active compounds read low 0.994 | S. cerevisiae deletion strains, locus YLR258W, strain gsy2, active compounds read low 0.985 | S. cerevisiae deletion strains, locus YLR262C, strain YPT6 (second series), active compounds read low 1.04 | S. cerevisiae deletion strains, locus YLR262C, strain YPT6, active compounds read low 0.652 | S. cerevisiae deletion strains, locus YLR268W, strain sec22, active compounds read low 0.969 | S. cerevisiae deletion strains, locus YLR320W, strain mms22, active compounds read low 0.967 | S. cerevisiae deletion strains, locus YLR330W, strain CHS5, active compounds read low 0.962 | S. cerevisiae deletion strains, locus YLR342W, strain FKS1 (second series), active compounds read low 0.879 | S. cerevisiae deletion strains, locus YLR342W, strain FKS1, active compounds read low 0.983 | S. cerevisiae deletion strains, locus YLR357W, strain rsc2, active compounds read low 1 | S. cerevisiae deletion strains, locus YLR370C, strain arc18, active compounds read low 0.996 | S. cerevisiae deletion strains, locus YLR371W, strain rom2, active compounds read low 0.953 | S. cerevisiae deletion strains, locus YLR384C, strain iki3, active compounds read low 0.987 | S. cerevisiae deletion strains, locus YLR418C, strain cdc73, active compounds read low 0.905 | S. cerevisiae deletion strains, locus YML016C, strain PPZ1, active compounds read low 0.946 | S. cerevisiae deletion strains, locus YML032C, strain rad52, active compounds read low 0.949 | S. cerevisiae deletion strains, locus YML120C, strain ndi1, active compounds read low 0.988 | S. cerevisiae deletion strains, locus YML124C, strain tub3, active compounds read low 0.942 | S. cerevisiae deletion strains, locus YMR058W, strain fet3, active compounds read low 0.996 | S. cerevisiae deletion strains, locus YMR078C, strain ctf18, active compounds read low 0.925 | S. cerevisiae deletion strains, locus YMR125W, strain sto1, active compounds read low 0.988 | S. cerevisiae deletion strains, locus YMR129W, active compounds read low 0.997 | S. cerevisiae deletion strains, locus YMR205C, strain PFK2, active compounds read low 0.959 | S. cerevisiae deletion strains, locus YMR223W, strain ubp8, active compounds read low 0.964 | S. cerevisiae deletion strains, locus YMR231W, strain pep5, active compounds read low 0.999 | S. cerevisiae deletion strains, locus YMR263W, strain SAP30, active compounds read low 0.96 | S. cerevisiae deletion strains, locus YMR307W, strain GAS1, active compounds read low 0.978 | S. cerevisiae deletion strains, locus YNL067W, strain RPL9B, active compounds read low 0.974 | S. cerevisiae deletion strains, locus YNL071W, strain lat1, active compounds read low 1 | S. cerevisiae deletion strains, locus YNL128W, strain TEP1, active compounds read low 0.973 | S. cerevisiae deletion strains, locus YNL153C, strain GIM3, active compounds read low 0.98 | S. cerevisiae deletion strains, locus YNL183C, strain NPR1, active compounds read low 0.986 | S. cerevisiae deletion strains, locus YNL209W, strain ssb2, active compounds read low 0.994 | S. cerevisiae deletion strains, locus YNL233W, strain BNI4, active compounds read low 0.981 | S. cerevisiae deletion strains, locus YNL248C, strain rpa49, active compounds read low 0.993 | S. cerevisiae deletion strains, locus YNL250W, strain rad50, active compounds read low 0.917 | S. cerevisiae deletion strains, locus YNL271C, strain bni1, active compounds read low 0.957 | S. cerevisiae deletion strains, locus YNL298W, strain CLA4, active compounds read low 0.953 | S. cerevisiae deletion strains, locus YNL322C, strain KRE1 (second series), active compounds read low 0.989 | S. cerevisiae deletion strains, locus YNL322C, strain KRE1, active compounds read low 0.963 | S. cerevisiae deletion strains, locus YNR049C, strain mso1, active compounds read low 0.994 | S. cerevisiae deletion strains, locus YNR052C, strain pop2, active compounds read low 0.954 | S. cerevisiae deletion strains, locus YOL006C, strain TOP1, active compounds read low 1.01 | S. cerevisiae deletion strains, locus YOL012C, strain htz1 0.487 | S. cerevisiae deletion strains, locus YOL147C, strain pex11, active compounds read low 0.946 | S. cerevisiae deletion strains, locus YOR001W, strain rrp6, active compounds read low 0.989 | S. cerevisiae deletion strains, locus YOR061W, strain CKA2, active compounds read low 0.957 | S. cerevisiae deletion strains, locus YOR069W, strain VPS5, active compounds read low 0.955 | S. cerevisiae deletion strains, locus YOR070C, strain gyp1, active compounds read low 1 | S. cerevisiae deletion strains, locus YOR080W, strain dia2, active compounds read low 0.988 | S. cerevisiae deletion strains, locus YOR083W, strain WHI5, active compounds read low 0.994 | S. cerevisiae deletion strains, locus YOR106W, strain vam3, active compounds read low 1 | S. cerevisiae deletion strains, locus YOR136W, strain idh2, active compounds read low 0.96 | S. cerevisiae deletion strains, locus YOR144C, strain elg1, active compounds read low 0.952 | S. cerevisiae deletion strains, locus YOR184W, strain ser1, active compounds read low 0.954 | S. cerevisiae deletion strains, locus YOR231W, strain MKK1, active compounds read low 1.04 | S. cerevisiae deletion strains, locus YOR265W, strain rbl2, active compounds read low 0.992 | S. cerevisiae deletion strains, locus YOR270C, strain vph1, active compounds read low 0.978 | S. cerevisiae deletion strains, locus YOR290C, strain snf2, active compounds read low 0.99 | S. cerevisiae deletion strains, locus YOR316C, strain cot1, active compounds read low 0.945 | S. cerevisiae deletion strains, locus YPL051W, strain arl3, active compounds read low 0.989 | S. cerevisiae deletion strains, locus YPL055C, strain LGE1, active compounds read low 0.983 | S. cerevisiae deletion strains, locus YPL078C, strain atp4, active compounds read low 0.991 | S. cerevisiae deletion strains, locus YPL106C, strain sse1, active compounds read low 0.991 | S. cerevisiae deletion strains, locus YPL240C, strain hsp82, active compounds read low 0.989 | S. cerevisiae deletion strains, locus YPL241C, strain CIN2, active compounds read low 0.973 | S. cerevisiae deletion strains, locus YPL256C, strain CLN2, active compounds read low 1.05 | S. cerevisiae deletion strains, locus YPR119W, strain clb2, active compounds read low 0.932 | S. cerevisiae deletion strains, locus YPR141C, strain kar3, active compounds read low 0.93 | S. cerevisiae deletion strains, locus YPR163C, strain tif3, active compounds read low 0.952 | S. cerevisiae deletion strains, locus YPR167C, strain met16, active compounds read low 0.942 | S. cerevisiae deletion strains, strain wtn01, active compounds read low 0.936 | S. cerevisiae strains, strain wild type, active compounds read low 0.958
active: S. cerevisiae deletion strains, locus YKL068W, active compounds read low 0.94 | S. cerevisiae deletion strains, locus YLR039C, strain RIC1, active compounds read low 0.637 | S. cerevisiae deletion strains, locus YNL307C, strain MCK1, active compounds read low 0.841
